Several values for one entry are separate records, joined by “and”; a condition that tells them apart may be missing. Equal entries are not always repeated. Inconclusive results are not listed. Activity calls are given as the source filed them. Unless noted, calls come from the whole dose curve; as a rule, active = well fitted curve in the direction sought with a large enough effect in the repeat runs; inconclusive = weak or mixed curves; inactive = no such curve, though single readings can be large; an effect the other way counts as inactive or inconclusive.
What was measured:
[1] = A CellTox Green Cytotoxicity Assay to monitor cytotoxicity in HEK293 cells - 32 hour (AID 1224881); note: nearly all actives have a fitted effect of over 40% in size; note: potency is the fitted concentration of half-maximal effect
Method in brief: (§1)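 Homogeneous no-lysis format: HEK293 cell suspension mixed with CellTox Green reagent, seeded, incubated 5 h at 37 C/5% CO2, then dosed by pintool with compound in DMSO.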

[2] = A CellTox Green Cytotoxicity Assay to monitor cytotoxicity in HepG2 cells - 0 hour (AID 1224882); note: nearly all actives have a fitted effect of over 35% in size
Method in brief: (§2)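 Fluorescent DNA-binding dye, 600 HepG2 cells/well, 5 h preincubation then compound in DMSO; same plates read at 0–40 h, 37 C.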

[3] = A CellTox Green Cytotoxicity Assay to monitor cytotoxicity in HepG2 cells - 32 hour (AID 1224883); note: nearly all actives have a fitted effect of over 50% in size
Method in brief: as §2

[4] = qHTS RealTime-Glo MT Cell Viability Assay in HEK293 cells - 8 hour (AID 1224887); note: nearly all actives have a fitted effect of over 50% in size; note: potency is the fitted concentration of half-maximal effect
Method in brief: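 Measured as luminescence from the same continuously cultured HEK293 wells at successive time points (0, 8, 16, 24, 32, 40 h) after compound addition. Reagent present from seeding; dosing at 5 h; incubation 37 C.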

[5] = A CellTox Green Cytotoxicity Assay to monitor cytotoxicity in HEK293 cells - 16 hour (AID 1224888); note: nearly all actives have a fitted effect of over 35% in size; note: potency is the fitted concentration of half-maximal effect
Method in brief: as §1

[6] = qHTS RealTime-Glo MT Cell Viability Assay in HepG2 cells - 0 hour (AID 1224889); note: nearly all actives have a fitted effect of over 50% in size
Method in brief: (§3)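 qHTS, HepG2, 600 cells/well, RealTime-Glo (NanoLuc + prosubstrate) added with cells; 5 h preincubation; DMSO compound addition; 37 C; luminescence at 0/8/16/24/32/40 h.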

[7] = A CellTox Green Cytotoxicity Assay to monitor cytotoxicity in HepG2 cells - 8 hour (AID 1224890); note: nearly all actives have a fitted effect of over 45% in size
Method in brief: as §2

[8] = qHTS assay to identify small molecule antagonists of the estrogen receptor alpha (ER-alpha) signaling pathway using the BG1 cell line in the presence of 0.1 nM 17-beta-estradiol - cell viability counter screen (AID 1259241); note: nearly all actives have a fitted effect of over 40% in size; note: potency is the fitted concentration of half-maximal effect
Method in brief: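 CellTiter-Fluor read (30 min, 37C) on ER-alpha/ERE-luc VM7Luc4E2 cells; 22 hr compound treatment; agonist 0.1 nM E2 final; same-well multiplex.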

[9] = qHTS assay to identify small molecule antagonists of the androgen receptor (AR) signaling pathway using the MDA cell line in the presence of 0.5 nM R1881 - cell viability counter screen (AID 1259242); note: nearly all actives have a fitted effect of over 45% in size
Method in brief: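 Human breast carcinoma MDA-kb2 cells, cultured without CO2, receive compounds alongside 0.5 nM (final) R1881 agonist. After 16 hr at 37C, viability is taken as live-cell protease signal.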

[10] = target: Estrogen receptor (Homo sapiens) (UniProt P03372); test: qHTS assay to identify small molecule antagonists of the estrogen receptor alpha (ER-alpha) signaling pathway using the BG1 cell line in the presence of 0.1 nM 17-beta-estradiol (AID 1259244); note: nearly all actives have a fitted effect of over 50% in size; note: potency is the fitted concentration of half-maximal effect
Sequence of Estrogen receptor (Homo sapiens) (P03372 whole entry, looked up): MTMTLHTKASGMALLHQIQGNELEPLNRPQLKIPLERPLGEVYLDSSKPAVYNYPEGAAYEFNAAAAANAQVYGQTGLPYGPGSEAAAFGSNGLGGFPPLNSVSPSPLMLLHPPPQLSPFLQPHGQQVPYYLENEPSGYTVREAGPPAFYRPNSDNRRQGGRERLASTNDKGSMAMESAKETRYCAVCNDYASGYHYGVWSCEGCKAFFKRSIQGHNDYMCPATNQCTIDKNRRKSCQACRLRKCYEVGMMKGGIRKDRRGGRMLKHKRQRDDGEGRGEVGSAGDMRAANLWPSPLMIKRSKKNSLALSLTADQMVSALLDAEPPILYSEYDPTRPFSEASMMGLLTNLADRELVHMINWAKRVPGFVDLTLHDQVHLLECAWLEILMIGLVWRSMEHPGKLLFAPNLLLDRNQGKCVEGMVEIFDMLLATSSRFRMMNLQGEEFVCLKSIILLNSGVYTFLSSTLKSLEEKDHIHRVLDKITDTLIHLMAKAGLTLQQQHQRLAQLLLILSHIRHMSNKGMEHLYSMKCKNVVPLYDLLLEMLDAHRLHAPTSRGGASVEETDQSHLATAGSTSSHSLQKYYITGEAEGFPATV
Method in brief: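 Seeding of stripped-serum-adapted VM7Luc4E2 cells, 24 h attachment, compound transfer, then 0.1 nM final 17beta-estradiol; after 22 h incubation, ONE-Glo reagent and luminescence reading.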

[11] = qHTS assay to identify small molecule HDAC inhibitors - cell viability counter screen (AID 1259365)
Method in brief: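 To flag cytotoxic hits, 1,500 wild-type HCT-116 cells per well, plated the day before, receive test compounds for 2hr at 37 C before CellTiter-Glo reagent and a luminescence read.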

[12] = qHTS assay to identify small molecule antagonists of the sonic hedgehog signaling (Shh) pathway - cell viability counter screen (AID 1259367); note: nearly all actives have a fitted effect of over 55% in size; note: potency is the fitted concentration of half-maximal effect
Method in brief: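 CellTiter-Fluor signal in conditioned medium-stimulated 3T3 Gli1-Luc cells, 23 hr compound exposure, 37C.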

[13] = A CellTox Green Cytotoxicity Assay to monitor cytotoxicity in HEK293 cells - 8 hour (AID 1224884); note: nearly all actives have a fitted effect of over 35% in size; note: potency is the fitted concentration of half-maximal effect
Method in brief: as §1

[14] = qHTS RealTime-Glo MT Cell Viability Assay in HepG2 cells - 16 hour (AID 1224885); note: nearly all actives have a fitted effect of over 50% in size
Method in brief: as §3

[15] = qHTS assay to identify small molecule HDAC inhibitors (AID 1259364);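 note: wild-type HCT-116 cells with endogenous class I/II HDAC activity; top concentration of the series differs between compounds; nearly all actives have a fitted effect of over 45% in size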
Method in brief: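 After a 2 hr compound incubation (37C, 5% CO2), HCT-116 cells seeded at 1,500/well the day before received HDAC-Glo reagent; signal read as luminescence after 30 min at room temperature.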

[16] = qHTS RealTime-Glo MT Cell Viability Assay in HEK293 cells - 24 hour (AID 1224886); note: nearly all actives have a fitted effect of over 50% in size; note: potency is the fitted concentration of half-maximal effect
Method in brief: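 Assay medium contained NanoLuc luciferase plus cell-permeant prosubstrate, added with HEK293 cells at 600 cells/well. After 5 h at 37 C/5% CO2 compounds were added; plates stayed at 37 C for 40 h with serial luminescence reads.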

[17] = qHTS assay to identify small molecule agonists of the sonic hedgehog signaling (Shh) pathway (AID 1259368; calls by dose curve;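 note: NIH/3T3-derived 3T3Gli1-Luc cells carrying a stable Gli1-driven firefly luciferase reporter; series mostly up to about 92 µM; nearly all actives have a fitted effect of over 15% in size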)
Method in brief: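 Stable NIH/3T3 Gli1-Luc reporter clone; 24 hr cpd exposure after a 4 hr settling period; luminescence endpoint.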

[18] = qHTS assay to identify small molecule agonists of the sonic hedgehog signaling (Shh) pathway - cell viability counter screen (AID 1259366); note: nearly all actives have a fitted effect of over 50% in size; note: potency is the fitted concentration of half-maximal effect
Method in brief: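 Fluorescence from CellTiter-Fluor reports live cells in this counter screen. NIH/3T3-derived Gli1-Luc reporter cells receive test compounds for 24hr at 37C; reagent goes in at 23hr.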

[19] = target: Androgen receptor (Homo sapiens) (UniProt P10275); test: qHTS assay to identify small molecule antagonists of the androgen receptor (AR) signaling pathway using the MDA cell line in the presence of 0.5 nM R1881 (AID 1259243); note: nearly all actives have a fitted effect of over 50% in size; note: potency is the fitted concentration of half-maximal effect
Sequence of Androgen receptor (Homo sapiens) (P10275 whole entry, looked up): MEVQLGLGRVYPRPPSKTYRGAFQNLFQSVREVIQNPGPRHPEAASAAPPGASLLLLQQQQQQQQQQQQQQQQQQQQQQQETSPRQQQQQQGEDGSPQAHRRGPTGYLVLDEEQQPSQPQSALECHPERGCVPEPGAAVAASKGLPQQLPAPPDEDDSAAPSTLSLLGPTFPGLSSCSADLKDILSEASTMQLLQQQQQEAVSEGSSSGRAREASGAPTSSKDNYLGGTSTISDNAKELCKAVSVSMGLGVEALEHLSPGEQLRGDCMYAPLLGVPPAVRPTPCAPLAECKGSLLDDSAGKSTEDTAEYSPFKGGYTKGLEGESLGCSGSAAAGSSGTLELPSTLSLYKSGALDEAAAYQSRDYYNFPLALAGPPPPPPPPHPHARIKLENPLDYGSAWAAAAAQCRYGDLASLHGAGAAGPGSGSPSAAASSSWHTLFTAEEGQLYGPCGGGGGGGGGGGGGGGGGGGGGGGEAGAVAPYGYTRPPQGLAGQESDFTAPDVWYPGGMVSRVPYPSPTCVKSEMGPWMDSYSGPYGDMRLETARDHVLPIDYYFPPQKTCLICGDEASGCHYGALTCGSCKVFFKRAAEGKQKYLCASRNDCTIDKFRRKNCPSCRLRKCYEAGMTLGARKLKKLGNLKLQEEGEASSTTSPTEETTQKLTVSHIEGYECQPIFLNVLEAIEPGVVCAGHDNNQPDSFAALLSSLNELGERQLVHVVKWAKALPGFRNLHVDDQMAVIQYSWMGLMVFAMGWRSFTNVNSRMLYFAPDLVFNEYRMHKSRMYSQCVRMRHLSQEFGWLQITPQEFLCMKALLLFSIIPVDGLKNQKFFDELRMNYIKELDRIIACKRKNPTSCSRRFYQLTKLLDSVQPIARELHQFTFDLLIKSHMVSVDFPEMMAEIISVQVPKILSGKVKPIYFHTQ
Method in brief: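 Cells: MDA-kb2 (MMTV-luc). Stimulus: 0.5 nM R1881. Time: 16 hr, 37C, no CO2. Detection: ONE-Glo luminescence after 30 min at RT.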

[20] = qHTS assay to identify small molecule phospholipidosis (PLD) inducers (AID 1259344; active = well fitted curve in the direction sought with a large enough effect; an effect the other way counts as inactive or inconclusive)
Method in brief: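 Accumulated phospholipid, stained red by LipidTOX during 24 h compound treatment of HepG2 cells at 37 C, is quantified from images as pit number and intensity, normalised per cell using Hoechst-stained nuclei.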

Measured: Potency

COP(=O)(OC)SCn1c(=O)oc2cc(Cl)cnc21
inactive: [1] | [2] | [3] | [4] | [5] | [6] | [7] | [8] | [9] | [10] | [11] | [12]

O=C(CBr)c1ccc(O)cc1
inactive: [1] | [2] | [13] | [14] | [5] | [6] | [7] | [8] | [9] | [15] | [11] | [12]

O=[N+]([O-])c1c2ccccc2cc2ccccc12
inactive: [2] | [13] | [14] | [16] | [4] | [6] | [7] | [8] | [9] | [10] | [11] | [17]
active: [1] 5.43 µM | [5] 5.43 µM

CN(C)C1CSSSC1
inactive: [1] | [2] | [3] | [16] | [5] | [6] | [7] | [8] | [9] | [10] | [15] | [11] | [12] | [17]

CC(C)OC(=S)S
inactive: [1] | [2] | [13] | [14] | [5] | [6] | [7] | [8] | [9] | [10] | [15] | [11] | [17]
active: [18] 30.6 µM | [12] 61.1 µM

ClC1=C(Cl)[C@]2(Cl)[C@@H]3[C@@H](Cl)[C@@H](Cl)C[C@@H]3[C@@]1(Cl)C2(Cl)Cl
inactive: [1] | [3] | [13] | [14] | [16] | [4] | [5] | [6] | [7] | [8] | [9] | [19] | [10] | [15] | [11] | [18] | [12] | [17]

[Cl][Sb]([Cl])[Cl]
inactive: [1] | [2] | [13] | [14] | [4] | [5] | [6] | [7] | [15] | [11] | [17]
active: [8] 27.3 µM

Oc1cc(Cl)c(Cl)c(Cl)c1
active: [1] 11.7 µM | [19] 46.1 µM | [10] 41 µM
inactive: [2] | [14] | [4] | [5] | [7] | [8] | [15] | [11] | [18] | [17]

CCOC(=O)c1ccccc1S(=O)(=O)NC(=O)Nc1nc(Cl)cc(OC)n1
inactive: [2] | [3] | [14] | [6] | [7] | [8] | [9] | [19] | [10] | [15] | [11] | [18] | [12] | [17]
active: [1] 54.9 µM

ClC1=C(Cl)C2(Cl)C3C(Cl)C(Cl)CC3C1(Cl)C2(Cl)Cl (stereo not given)
active: [1] 48.8 µM and 49 µM | [13] 54.8 µM | [16] 48.8 µM | [4] 48.8 µM and 49 µM | [5] 54.8 µM | [19] 60.9 µM and 48.6 µM
inactive: [2] | [6] | [8] | [9] | [10] | [15] | [11] | [12] | [17]

CC(=O)OC1(c2ccccc2)CCN(CCc2ccccc2)CC1
inactive: [1] | [2] | [13] | [14] | [5] | [6] | [7] | [9] | [15] | [11] | [12] | [17]
active: [16] 28.2 µM

Clc1ccc(CSC(Cn2ccnc2)c2ccc(Cl)cc2Cl)cc1 (stereo not given)
inactive: [1] | [2] | [3] | [5] | [6] | [7] | [8] | [20] | [15] | [17]
active: [12] 26.6 µM

COC(=O)N(C(=O)N1CO[C@@]2(C(=O)OC)Cc3cc(Cl)ccc3C2=N1)c1ccc(OC(F)(F)F)cc1
inactive: [1] | [2] | [3] | [5] | [6] | [7] | [8] | [9] | [11] | [12] | [17]
active: [19] 23.5 µM | [10] 46.9 µM

C[C@]12CC[C@@H]3c4ccc(OC(=O)N(CCCl)CCCl)cc4CC[C@H]3[C@@H]1CC[C@@H]2O
inactive: [1] | [3] | [13] | [14] | [16] | [4] | [5] | [6] | [7] | [8] | [9] | [20] | [15] | [11] | [18] | [12] | [17]

CC(C)CC(C)N (stereo not given)
inactive: [1] | [3] | [13] | [14] | [16] | [4] | [5] | [6] | [7] | [8] | [9] | [10] | [11] | [18] | [12] | [17]

Source: PubChem BioAssay (Tox21)
